Source: PubChem BioAssay (Tox21)
Records with an inconclusive call do not appear. A number with no mark means an inactive call. Calls of active or inactive are those of the source. Calls come from the whole dose curve; as a rule, active = well fitted cell-killing curve with a large enough effect in the repeat runs; inconclusive = weak or mixed curves, or effect the other way; inactive = flat fitted curve, though single readings scatter.

Experiment: qHTS assay to identify small molecule agonists of the constitutive androstane receptor (CAR) signaling pathway - cell viability counter screen (AID 1224836); note: nearly all actives have a fitted effect of over 45% in size
Settings: HepG2-CYP2B6-hCAR viability, CellTiter-Fluor, 23 h, PK11195 added to every well; series mostly up to 92.4 µM; viability change, negative = cytotoxic: at the top concentration
Excerpt: U.S. Tox21 Program National Center for Advancing Translational Sciences [NCATS] NIH Chemical Genomics Center [NCGC] U.S. Environmental Protection Agency [EPA] National Institutes of Environmental Health Sciences [NIEHS] National Toxicology Program [NTP] U.S. Food and Drug Administration [FDA] Tox21 Assay Overview: The constitutive androstane receptor (CAR) is a nuclear receptor which regulates multiple drug metabolizing enzymes (DMEs) and transporters. Activating CAR will generally increase the transcription and subsequent translation of CYP2B6 and CYP3A4. These two DMEs represent about 50% of the drug metabolizing potential in the body. […] Recently, there have also been studies performed indicating CARs role in energy metabolism and cancer therapy. Therefore, inducing CARs activity could have a potential effect on diabetes and cancer. Identifying environmental toxins and compounds which modulate CAR, through the use of the Tox21 10K compound collection, will be an important step in determining the toxicity and potential therapeutic effects these factors will have on the human body. To differentiate true CAR agonists from cytotoxic substances, the assay is multiplexed with a cell viability assay.
Tox21 Assay Protocol Summary: A double-stable (hCAR and CYP2B6-2.2kb) transfected cell line, derived from human hepatoma (HepG2) cells, was utilized for the duration of the quantitative high-throughput screens. The HepG2-CYP2B6-hCAR cells were dispensed at 2500 cells/4 uL/well in 1536-well white solid bottom plates using a Multidrop Combi. After the assay plates were incubated at 37 C/5% CO2 for 4 hrs, 23 nL of compounds at 15 concentrations (from 5-48 columns) or positive control (from 1 to 4 columns) were transferred to the assay plates using a Pintool station. One uL of PK11195 (final concentration = 0.75 uM) was added, using a Flying Reagent Dispenser, inside each well. After a 23 hr incubation period at 37 C/5% CO2, 1 uL of CellTiter-Fluor reagent was added into each well of the assay plates using a Flying Reagent Dispenser. The fluorescence intensity in the plates was then measured using a ViewLux plate reader.
% is set by controls: 0 for no effect and ±100 for the full control effect.

SMILES | viability change, negative = cytotoxic | Potency
OC[C@]1(O)OC[C@@H](O)[C@H](O)[C@@H]1O | -2.41% | 
CC(C)(CC(=O)O)C(=O)O | -0.753% | 
CCOC(=O)CCC(C)=O | 1.69% | 
COc1ccccc1OCC(O)CN1CCN(CC(=O)Nc2c(C)cccc2C)CC1 (stereo not given) | -6.27% [at 42.5 µM] | 
CCCCCSCCCCC | 1.81% | 
COC(=O)c1cc(C(=O)OC)cc(S(=O)(=O)O)c1 | 6.01% | 
CCN(CC)CCNC(=O)c1cc(S(C)(=O)=O)ccc1OC | 1.63% [at 42.5 µM] | 
NCCc1cnc[nH]1 | 1.7% [at 42.5 µM] | 
O=C1CCCC(=O)C1 | -0.978% | 
CC(C)NCCCC1(C(N)=O)c2ccccc2-c2ccccc21 | -5.8% [at 42.5 µM] | 
COc1nc(N)nc2c1ncn2[C@@H]1O[C@H](CO)[C@@H](O)[C@@H]1O | -7.16% [at 42.5 µM] | 
CCn1nc(C(=O)O)c(=O)c2cc3c(cc21)OCO3 | 6.77% [at 42.5 µM] | 
O=C[C@H](O)[C@@H](O)[C@H](O)[C@H](O)CO | 0.355% | 
O=C(O)CCCl | 3.72% | 
NS(=O)(=O)c1ccccc1Cl | 4.03% | 
C1CN(CCOCCN2CCOCC2)CCO1 | 1.59% | 
C=CCCCCCCCCC=O | 0.359% | 
COc1c(N2C[C@@H]3CCCN[C@@H]3C2)c(F)cc2c(=O)c(C(=O)O)cn(C3CC3)c12 | 1.43% [at 42.5 µM] | 
O=C(CCCN1CCN(c2ccccn2)CC1)c1ccc(F)cc1 | -4.99% [at 42.5 µM] | 
COCCc1ccc(OCC(O)CNC(C)C)cc1 (stereo not given) |  | inactive

SMILES | viability change, negative = cytotoxic | Potency
N=C(N)c1ccccc1 | 1.82% | 
Oc1ccc(C2CNCCc3c2cc(O)c(O)c3Cl)cc1 (stereo not given) | 0.73% [at 42.5 µM] | 
Cc1c(O)cccc1O | -0.474% | 
CC(=O)Nc1c(I)cc(I)c(C(=O)O)c1I | -6.73% [at 42.5 µM] | 
COC(=O)c1ccc(C)cc1C1=NC(C)(C(C)C)C(=O)N1 (stereo not given) | -2.11% | 
NC(=O)COCCN1CCN(C(c2ccccc2)c2ccc(Cl)cc2)CC1 (stereo not given) | 7.4% [at 42.5 µM] | 
CC/C=C\CCOC(C)=O | -9.21% | 
ClC(Cl)(Br)Br | 2.87% | 
COC(=O)NN | -7.23% | 
CCOC(=O)Nc1ccc(NCc2ccc(F)cc2)nc1N | 16.6% [at 42.5 µM] | 
CCOC(=O)[C@H](CCc1ccccc1)N[C@@H](C)C(=O)N1[C@H](C(=O)O)C[C@@H]2CCC[C@@H]21 | 0.66% [at 42.5 µM] | 
CC(C[N+](C)(C)C)OC(N)=O (stereo not given) | 7.94% [at 42.5 µM] | 
CC(=O)OCC(CCn1cnc2cnc(N)nc21)COC(C)=O | 5.54% [at 42.5 µM] | 
CCC(C)C1CCCCC1=O (stereo not given) | 2.71% | 
CC(C)OC(=O)c1ccccc1 | -6.65% | 
Nc1cc(=O)[nH]c(N)n1 | 1.54% [at 42.5 µM] | 
CCOC(C)(C)C | -0.397% | 
CC[N+](C)(C)c1cccc(O)c1 | 11.1% [at 42.5 µM] | 
N=c1nc(N2CCCCC2)cc(N)n1O | -2.28% [at 42.5 µM] | 
CC(C)CNCC(C)C | -0.0498% | 
